HSF-1 act: increases HSF-1 driven luciferase reporter signal. NIH3T3-HGL HSF-1 luciferase reporter, MG132, 8 h; 100% = twice DMSO control signal. 300,000 tested, 1.7% active. activation, % at 9 µM;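 active = mean replicate activation of at least 50% with a set share of replicates each reaching 50%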;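 note: 0% = median of the neutral control wells and 100% = twice that signal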
Wnt act: Wnt/beta-catenin pathway activation. Wnt/beta-catenin reporter cell assay, activator, plate reader. activation, % at 9.35 µM. 300,000 tested, 1.2% active. AID 743398; in the data active = activation above about 30%, passing the limit was not always enough;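 note: 0% = neutral control wells and 100% = positive control wells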
HSF1 inhib: HSF1 inhibition; NIH3T3-HGL HSE-luciferase, MG132-induced, luminescence 8 h; stronger effect = lower value; 300,000 tested, 0.77% active; AID 2098; activity change, negative = inhibition, % at 7.5 µM (by protocol);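 active = more than half of replicate wells show activity change below -50%, luminescence cut by over half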;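 note: luciferase reports HSF-1 transcriptional activity via heat shock element; 0% = median of DMSO wells and -100% = zero luminescence signal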
MITF act: increases MITF-driven TRPM1 promoter luciferase signal. SK-MEL-5 TRPM1-promoter luciferase, 24 h; % of positive control, neutral wells = 0. activation, % at 12.5 µM. 300,000 tested, 0.75% active;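 active = mean activation of at least 80% with every replicate also reaching 80%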;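 note: 0% = neutral control wells and 100% = parthenolide positive control wells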
esBAF inh: inhibitors of esBAF chromatin remodeling in mouse ES cells. Bmi1-luciferase knock-in reporter, 24 h; 100% = twice the neutral-well signal. reporter increase, % at 12.5 µM. 350,000 tested, 2% active. AID 602393; in the data active = activation above about 40%;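 note: 0% = median of the plate's neutral control wells and 100% = double that signal; a rise in the Bmi1 reporter signal indicates esBAF inhibition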
SMARCA2 activ: activators of SMARCA2 function; MG213 cells, MMTV-luciferase reporter, dexamethasone, overnight; activation, % at 9.1 µM; 370,000 tested, 1% active; AID 652017; in the data active = activation above about 7.8%;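 note: 0% = vehicle wells and 100% = reference activator wells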
The depositor's hits bear a star; ? = inconclusive; nt = no result shown. Hits are enriched below; roughly 4.3% of the tested compounds scored in any of these assays.

SMILES	HSF-1 act	Wnt act	HSF1 inhib	MITF act	esBAF inh	SMARCA2 activ
COc1cc(OC)cc(C(=O)Nc2cccnc2)c1	24	10	6	-4	nt	0
COCC(=O)Nc1ccc2c(c1)OC[C@@H](C)N(Cc1ccncc1)C[C@@H](C)[C@@H](OC)CN(C)C2=O	nt	nt	nt	nt	1	nt
Cc1ccccc1Cn1nnc(-c2ccc(C(=O)O)cc2)n1	-1	-1	-4	-2	nt	2
Cc1ccc(S(=O)(=O)NCC[C@H]2CC[C@H](NC(=O)c3cccc(F)c3)[C@@H](CO)O2)cc1	nt	nt	nt	nt	1	nt
Cc1cccc(N2CCN(Cc3nc(-c4cccc(Cl)c4)oc3C)CC2)n1	22	0	-4	-8	nt	-3
Clc1cccc(N/N=C(\Cc2nc3ccccc3[nH]2)c2ccccc2)c1	70*	nt	19	5	nt	0
C[C@@H]1CN([C@H](C)CO)C(=O)c2cc(N(C)C)ccc2O[C@@H](C)CCCCO[C@@H]1CN(C)Cc1ccc(C(F)(F)F)cc1	nt	nt	nt	nt	1	nt
Brc1ccc(-c2nnc(-c3cccnc3)o2)cc1	24	?	6	?	nt	1
COc1ccccc1C(=O)Nc1ccc(C(=O)c2ccccc2)cc1	12	8	30	20	31	3
COC(=O)/C(=C\Nc1ccccc1N)c1ncc(C(F)(F)F)cc1Cl	138*	nt	87	-6	38	7
Cc1cccn2c(NC(=O)c3cccs3)c(-c3ccccc3)nc12	-7	nt	11	5	nt	7.9*
O=c1[nH]cnc2c1ncn2C1OC(CO)C(O)C1O (stereo not given)	nt	0	nt	2	-13	-2
C(=N\Nc1nc2ccccc2[nH]1)/c1cccc2nccnc12	64*	3	58	nt	12	-5
O=C(CSc1nnc(-c2ccncc2)o1)Nc1cccc(F)c1	14	23	10	63	56*	0
CN1CCN(c2ccc(-c3cc(NC=O)c4ncc(-c5ccccc5)n4c3)cc2)CC1	nt	-1	nt	nt	-6	3
Cc1cccc(S(=O)(=O)N(C)C[C@@H]2OCc3ccccc3-c3ccccc3C(=O)N([C@H](C)CO)C[C@@H]2C)c1	nt	nt	nt	nt	4	nt
Oc1ccc(/C=N/N2CCCCC2)c(O)c1O	4	-1	-2	-7	-4	-2
N#Cc1c(NC(=O)c2cnn3cccnc23)sc2c1CCCC2	43	24	20	46	42*	-1
CN(CCN1CCOCC1)C(=O)c1cc(COc2ccc(F)cc2Cl)on1	nt	7	nt	nt	11	-2
O=C(Nc1ccc(F)cc1)N[C@H]1CC[C@@H](CC(=O)N2CCOCC2)O[C@H]1CO	nt	nt	nt	nt	0	nt
O=C(CN1C(=O)c2ccccc2S1(=O)=O)c1ccc(Cl)cc1Cl	-74	-11	-68*	-85	-83	-7
COc1ccc2nc(SCC(=O)Nc3ccc4c(c3)OCCO4)[nH]c2c1	-59	-12	-53*	-6	-25	-8
Cc1nn(C(C)(C)C)c(C)c1/C=N/OC(=O)Nc1ccc(Cl)cc1	-92	-22	-92*	nt	nt	-12
Cc1cc(C(F)(F)F)n2nc(-c3cccs3)cc2n1	33	7	7	18	64*	2
CC(C)CNC(=O)COC(=O)c1c2c(nc3ccccc13)/C(=C\c1cccs1)CC2	nt	16	nt	12	55*	0
SMILES	HSF-1 act	Wnt act	HSF1 inhib	MITF act	esBAF inh	SMARCA2 activ
O=CN1N=C(c2ccccc2)CC1c1ccccc1[N+](=O)[O-] (stereo not given)	7	8	9	8	nt	2
Cc1ccc(N(CC(=O)NCCc2ccc(F)cc2)S(=O)(=O)c2ccc(Cl)c([N+](=O)[O-])c2)c(C)c1	89*	-8	85	-43	-5	-2
CC(C)(C)c1csc(NC(=O)c2ccc(Cl)s2)n1	20	nt	36	38	94*	0
O=C(COC(=O)c1cc(Cl)ccc1O)c1ccc2c(c1)OCO2	33	?	22	?	nt	1
N#Cc1c(NC(=O)c2ccco2)sc2c1CCC2	25	2	15	91*	54*	3
Cc1ccc2cc(C#N)c(SCC(=O)NCC3CCCO3)nc2c1 (stereo not given)	0	nt	-1	7	-5	1
O=C(NCC1CC1(Cl)Cl)Nc1ccc(Cl)c(Cl)c1 (stereo not given)	34	6	26	52	32	-1
COCCn1c(=O)[nH]c(=O)c2c1nc(-c1cc(Br)c3c(c1)OCO3)n2Cc1ccccc1	59*	1	22	-1	nt	1
O=C(C[C@H]1C[C@@H]2c3cc(NC(=O)Nc4ccccc4F)ccc3O[C@@H]2[C@@H](CO)O1)NCc1ccc(Oc2ccccc2)cc1	nt	nt	nt	nt	10	nt

High-throughput results (PubChem)
